# IL-1B inflam inh – qHTS for Inhibitors of Inflammasome Signaling: IL-1-beta AlphaLISA Primary Screen | activity change, % at 57.5 µM | THP-1 LPS/ATP IL-1B secretion, AlphaLISA, 16 h; hits give low values | hit rate 4.7% among 360,000 | AID 743279, 2014; in the data active means activity change below about -50%; inconclusive means mostly about -30% to -49%
#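 THP-1 cells pretreated 1 hr with compounds (up to 57.5 uM final), then stimulated with LPS (250 ng/mL final) plus ATP (1.25 mM final); secreted IL-1B measured by AlphaLISA after 16 hr, decreased signal indicating inhibition.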
# RORg inh – qHTS for inhibitors of ROR gamma transcriptional activity | Drosophila S2 Gal4-RORgamma UAS-luciferase reporter, 20 h | Potency, µM (titrated, usually from 53.6 µM), hits mostly inhibitors | hit rate 5.4% among 310,000 | AID 2551, 2010; further: nearly all actives have a fitted effect of over 60% in size
# Target sequence (P51450 whole entry, looked up, the tested form may be a part): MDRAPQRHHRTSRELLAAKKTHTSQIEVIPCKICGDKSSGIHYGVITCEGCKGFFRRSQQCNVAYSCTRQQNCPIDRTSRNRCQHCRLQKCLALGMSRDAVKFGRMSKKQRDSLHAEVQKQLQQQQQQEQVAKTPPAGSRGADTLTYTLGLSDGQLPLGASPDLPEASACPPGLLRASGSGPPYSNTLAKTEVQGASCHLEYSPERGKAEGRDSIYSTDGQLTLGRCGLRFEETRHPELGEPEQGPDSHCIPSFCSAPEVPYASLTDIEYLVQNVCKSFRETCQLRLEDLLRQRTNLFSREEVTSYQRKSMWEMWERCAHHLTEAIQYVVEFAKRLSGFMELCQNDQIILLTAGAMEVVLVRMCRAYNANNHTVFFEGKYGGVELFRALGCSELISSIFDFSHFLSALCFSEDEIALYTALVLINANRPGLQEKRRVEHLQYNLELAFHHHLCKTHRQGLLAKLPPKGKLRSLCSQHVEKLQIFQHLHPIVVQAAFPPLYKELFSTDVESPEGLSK
#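 ROR gamma transcriptional activity was tracked as Gal4-UAS luciferase output in stably transfected Drosophila Schneider cells, with compound added 1 hr before 700 uM copper sulfate induction and a 20 hr ambient-temperature incubation.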
# Gal4-VP16 FLuc – VP16 counterscreen qHTS for inhibitors of ROR gamma transcriptional activity; hit rate 3.5% among 310,000; AID 2546, 2010; Potency, µM (series often up to 53.6 µM), most hits filed as inhibitors; Drosophila S2 Gal4-VP16 UAS-luciferase, luminescence, 20 h;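 further: Gal4-VP16 expression switched on by copper sulfate through the metallothionein promoter; nearly all actives have a fitted effect of over 50% in size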
# DT40 TDP1 CPT – qHTS for Inhibitors of human tyrosyl-DNA phosphodiesterase 1 (TDP1): qHTS in cells in presence of CPT | chicken DT40 Tdp1-/-;hTDP1 cells + 20 nM CPT, ATP luminescence, 48 h | Potency, µM (doses to about 46.2 µM), usual class: inhibitors | hit rate 12% among 420,000 | AID 686979, 2013; further: nearly all actives have a fitted effect of over 55% in size
#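 Chicken DT40 Tdp1-/- cells stably complemented with human TDP1 were seeded at 400 cells/well in medium containing 20 nM camptothecin, exposed to pin-transferred compounds, and grown at 37 °C for at least 48 hr. Viability was read as ATP luminescence.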
# TDP1 cell noCPT – qHTS for Inhibitors of human tyrosyl-DNA phosphodiesterase 1 (TDP1): qHTS in cells in absence of CPT; DT40 Tdp1-/- hTDP1 cells, no CPT, ATP luminescence, 48 h; Potency, µM (series often up to 46.2 µM), hits mostly inhibitors; hit rate 15% among 420,000; further: nearly all actives have a fitted effect of over 55% in size
#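 Chicken DT40 Tdp1-/- cells complemented with human TDP1, screened without camptothecin (DMSO vehicle only), 400 cells/well. Compounds pin-transferred, cells incubated at 37 °C for at least 48 hr. Growth read as ATP-dependent luminescence (CellTiter-Glo, 30 min at RT).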
# ELG1 repair inh – qHTS screen for small molecules that inhibit ELG1-dependent DNA repair in human embryonic kidney (HEK293T) cells expressing luciferase-tagged ELG1; HEK293T ELG1-luciferase reporter, luminescence, 16 h; DNA damage induced by 5-fluorouridine; Potency, µM (series often up to 46.1 µM), usual class: inhibitors; hit rate 2.3% among 330,000; further: nearly all actives have a fitted effect of over 55% in size
#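 In this reporter screen, reduction of luminescence relative to DMSO vehicle indicated activity. Compounds and 5-fluorouridine were added together to 2,000 cells per well, incubated for 16 hr at 37 °C, then developed with ONE-Glo.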
# Hits are given with their value; - = inactive; ? = inconclusive; . = not tested or not shown; ! = not confirmed by another sample; [ ] = dose if it differs, or a comment. An excerpt weighted towards active compounds, which were near 21% of everything screened. Unless noted, the call rests on the fitted dose curve; in most records, active means well fitted curve in the direction sought with a large enough effect; inconclusive means small, poorly fitted or top-dose-only effect, or another doubt; inactive means no such curve, though single readings can be large; an effect the other way counts as inactive or inconclusive.
SMILES,IL-1B inflam inh,RORg inh,Gal4-VP16 FLuc,DT40 TDP1 CPT,TDP1 cell noCPT,ELG1 repair inh
COC(=O)c1cc(CNC(=O)c2cccc(C)c2)cc(NC(=O)c2ccncc2)c1,.,.,.,-[9.04 µM],-,.
COc1cccc(Cn2c(=O)c(-c3cccs3)nc3cnc(OC)nc32)c1,.,-,-,-,-,.
CC(=O)c1cccc(NC(=O)C2Cc3c(-c4ccccc4Oc4ccccc4)ccnc3O2)c1 (stereo not given),?,.,.,18µM,16µM,.
COCCN1C(=O)N[C@@H](c2ccc(Br)cc2)C(C(C)=O)=C1C,.,?,-,.,.,-
CC(=O)O[C@@]12CO[C@@H]1C[C@H](O)[C@@]1(C)C(=O)[C@H](O)C3=C(C)[C@@H](OC(=O)[C@H](O)[C@@H](NC(=O)OC(C)(C)C)c4ccccc4)C[C@](O)([C@@H](OC(=O)c4ccccc4)[C@H]21)C3(C)C,.,?,-,.,.,.
CC/C(=N\NC(=O)c1cc(C2CC2)[nH]n1)c1ccccc1,-,-,?,-,-,?
CCN1CC(C)(C)N(C(=O)c2ccccc2)CC1(C)C,-,.,.,-,-,.
COc1ccc(OC)c(N/C(=N/C(=S)Nc2ccccc2)Nc2nc(C)cc(C)n2)c1,-,?,0.71µM,?,8.2µM,?
CCCNC(=O)c1cccc(Br)c1,-,-,-,-,-,-
Cc1ccc(-n2ncc3c(N4CCN(c5ccccc5)CC4)ncnc32)cc1C,.,.,.,?,13µM,.
COCCNc1nc(C)nc2c1nc(-c1ccccc1)n2CC1CCN(C)CC1,.,-,-,.,.,.
O=C(Nc1ncnc2sc3c(c12)CCC3)c1ccco1,-,-,-,-,-,?
O=c1[nH]cnc2c1ncn2C1OC(CO)C(O)C1O (stereo not given),-,-,-,0.58µM!,0.82µM!,.
CCOc1ccc(CCNC(=O)c2ccc3c(c2)N(Cc2ccccc2)C(=O)c2ccccc2S3=O)cc1OCC (stereo not given),.,.,.,16µM,5.8µM,.
O=C(C[n+]1cccc2ccccc21)c1ccc(NC(=O)c2ccccc2)cc1,-,-,-,8.2µM,6.5µM,?
CCOC(=O)CSc1nc(C)c(C(C)=O)cc1C#N,-,?,-,-,-,?
COc1ccc(C2CC(c3ccc(OC)cc3O)=NN2C(=O)c2ccccc2)cc1 (stereo not given),-,-,-,21µM,21µM,-
CCC1CCCCN1C(=O)COc1ccccc1NC(C)=O (stereo not given),-,-,-,-,-,-
COc1ccc(NC(=O)N2CC3(CCN(C(=O)c4cc(C(F)(F)F)cc(C(F)(F)F)c4)CC3)C2)cc1,.,-,-,-,-,.
Cc1cccc(S(=O)(=O)c2cn(C)c3cc(N4CCCCCC4)c(F)cc3c2=O)c1,.,.,.,-,-,.
COc1ccc(NC(=O)c2cc([N+](=O)[O-])ccc2NC(=O)CNCc2ccccn2)c(OC)c1,-,?,-,?,13µM,-
COc1ccc(N/C(N)=N/c2nc(C)cc(C)n2)c(OC)c1,-76,-,-,26µM,12µM,-
COc1ccc(C)c2sc(N(CCN(C)C)C(=O)c3ccc(S(=O)(=O)N(C)c4ccccc4)cc3)nc12,-,.,.,-,?,.
O=C(NCCn1cc(SCC(=O)N2CCOCC2)c2ccccc21)c1c(F)cccc1F,-,-,-,?,?,?
CC(C)CNC(=O)CSc1n[nH]c(=O)n1CCc1ccccc1,-,-,-,-,-,-
SMILES,IL-1B inflam inh,RORg inh,Gal4-VP16 FLuc,DT40 TDP1 CPT,TDP1 cell noCPT,ELG1 repair inh
CN1CCC(Oc2ccc(Sc3ccccc3)cc2)CC1,-55,-,-,?,23µM,?
CCCCCNC(=O)c1cc(S(=O)(=O)N2CCCCC2)ccc1F,-,-,-,-,-,?
Cc1cc(C)c(NC(=O)C(C)Sc2nc3ccc(N4C(=O)c5ccccc5C4=O)cc3s2)c(C)c1 (stereo not given),-,-,-[0.365 µM],?,35µM,-
O=C(N/N=C/c1c[nH]c2ccccc12)c1ccn[nH]1,-,-,-,-,-,?
COc1ccc(-c2cc(NC(C)=O)c3ncc(-c4ccc(F)cc4)n3c2)cc1OC,-,.,.,23µM,15µM,.
COc1ccc(N2CCN(C(=O)c3cccc(S(=O)(=O)N4CCc5ccccc54)c3)CC2)cc1,-,.,.,?,14.6µM,?
Cc1cc(C)c(C2=Nn3c(C)nnc3SC2C)cc1C (stereo not given),-,?,-,18µM,12µM,-
CCOC(=O)Cc1cc(-c2ccccc2)nc2ccc3ccccc3c12,-,-,-,?,13µM,-
CC(C)(C)c1cc(-c2n[nH]c(=S)n2-c2ccc(Cl)cc2)n[nH]1,-,7.1µM,-,?,?,-
CSc1ccccc1NC(=O)CN(C)Cc1cc(=O)n2ccsc2n1,-,-,-[10 µM],-,-,-
CCOc1ccccc1C(=O)NCC(=O)N1CCC(C)CC1,-,.,.,-,-,?
O=C(N/N=C\c1ccc([N+](=O)[O-])s1)C1COc2ccccc2O1 (stereo not given),-53,3.5µM,2.8µM,2.9µM,5.8µM,?
Cc1nc(NC(=O)c2ccco2)sc1-c1csc(Nc2ccc(Cl)cc2)n1,-,-,-,20.6µM,16.4µM,18.4µM
Cc1c(C(=O)NCc2ccc(F)cc2)sc2ncnc(NCC3CCCO3)c12 (stereo not given),.,.,.,-[9.04 µM],-,.
CCCCN(C)C(=O)CSc1nc(NCc2ccc(OC)cc2)c2ccccc2n1,?,-,-,?,?,?
Cn1c(=O)[nH]c(=O)c2c1nc(SCC(=O)O)n2Cc1ccccc1,-,-,-,-,-,-
Nc1ccc(S(=O)(=O)Nc2cccc3cccnc23)cc1,.,3.98µM,11.2µM,.,.,.
COc1ccc(C2CC(c3ccc(C)o3)=NN2C(C)=O)cc1 (stereo not given),-,-,-,-,-,?
Cc1ccc(-c2cc(C(=O)Nc3ccc(S(=O)(=O)N4CC(C)OC(C)C4)cc3)[nH]n2)c(O)c1 (stereo not given),-,-,?,16.4µM,?,-
